Drawing on PubChem BioAssay (Tox21), this text covers Potency for eight compounds.

A short description of assay [1]: Nuclear factor erythroid 2-related factor 2/antioxidant responsive element (Nrf2/ARE) small molecule agonists: luciferase reporter gene qHTS assay in human keratinocytes (AID 1919969; also: nearly all actives have a fitted effect of over 35% in size; also: potency is read from the fitted curve at half-maximal effect). (In general: Reporter assays use an easily measured gene product as a stand-in for the process of interest.)
Assay [2] has as its target Gonadotropin-releasing hormone receptor (Homo sapiens) (UniProt P30968). Nature of the assay: Human gonadotropin-releasing hormone receptor (GnRHR) small molecule agonists, calcium flux assay in GnRHR-HEK293 cells (AID 1920063). Also: nearly all actives have a fitted effect of over 35% in size. An outline of the steps:
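GnRHR-HEK293, 1500 cells/well, 18 h 37 C/5% CO2; Ca dye 1 h 37 C; cpd pinned (DMSO), agonist mode; kinetic FL 480/540, 3 min, 1 s reads; 15 conc, n=3.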
Background: Calcium assays in cells follow changes in intracellular calcium, usually with a dye or a luminescent sensor.

The target in assay [3] is KiSS-1 receptor (Homo sapiens) (UniProt Q969F8). Nature of the assay: Human kisspeptin (KISS1R) small molecule agonists, calcium flux assay in KISS1R-HEK293 cells (AID 1920064; active = well fitted activation curve with a large enough effect in the repeat runs). An outline of the steps: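 Stable human KISS1R HEK293 line; 18 h plating, 37 C/5% CO2; calcium dye 1 h 37 C; compound pin transfer; kinetic fluorescence Ex/Em 480/540, 3 min.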
The nature of assay [4]: G protein-coupled receptor (GPCR) small molecule agonists, calcium flux assay: HEK293 wild type cell line counter screen (AID 1920065). An outline of the steps: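 Kinetic fluorescence at Ex/Em 480/540, recorded every second over 3 min, served as the read-out after compound addition. Each compound was tested at 15 concentrations in triplicate on cells pre-loaded with calcium dye for 1 h.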

Assay [5] is described as follows: p53 small molecule agonists, cell-based qHTS assay with rat liver microsomes (AID 1963578). In a few lines:
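Cells carrying a p53 response element–beta-lactamase reporter were plated and rested 5 h, then dosed with compound in DMSO plus rat liver microsomes and NADPH, each at 0.5 mg/mL final. After 16 h at 37 C, LiveBLAzer substrate was added for 2 h.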

Assay [6] is described as follows: p53 small molecule agonists, cell-based qHTS assay with human liver microsomes: qHTS cell viability counter screen (AID 1963579). Also: nearly all actives have a fitted effect of over 45% in size. An outline of the steps:
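Cytotoxicity counter screen: p53RE-bla, 4,000 cells/well; 5 h settle, 37 C/5% CO2; cpd + HLM 0.5 mg/mL + NADPH 0.5 mg/mL (final); 16 h, 37 C; CellTiter-Glo, 30 min RT, luminescence.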

The nature of assay [7]: p53 small molecule agonists, cell-based qHTS assay with rat liver microsomes: qHTS cell viability counter screen (AID 1963580). Also: nearly all actives have a fitted effect of over 45% in size. Also: potency is read from the fitted curve at half-maximal effect. In a few lines:
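p53RE-bla HCT-116 cells were exposed 16 h at 37 C to compounds with rat liver microsomes (0.5 mg/mL) and NADPH (0.5 mg/mL). Viability was measured in the same wells as ATP content by CellTiter-Glo luminescence.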

Assay [8] in a line: p53 small molecule agonists, cell-based qHTS assay: qHTS cell viability counter screen (AID 1963581). Also: nearly all actives have a fitted effect of over 45% in size. Also: potency is read from the fitted curve at half-maximal effect. In a few lines:
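HCT-116 p53RE-bla cells, 4,000/well, plated 5 h before compound pin transfer; 16 h at 37 C; bla substrate 2 h RT; then CellTiter-Glo, 30 min RT, luminescence.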
In general terms: qHTS replaces the single test concentration by a dilution series.

The target of assay [9] is 5-hydroxytryptamine receptor 2A (Homo sapiens) (UniProt P28223). Nature of the assay: 5-hydroxytryptamine receptor 2A (HTR2A) small molecule antagonists, cell-based qHTS assay (AID 1963586). Also: nearly all actives have a fitted effect of over 45% in size. An outline of the steps:
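Antagonist-mode intracellular calcium assay: DOI (4 nM) added after 5 min compound pre-incubation at room temperature to dye-loaded HTR2A-CHO cells. Fluorescence followed for 3 min, sampled every second.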

Assay [10] has the same target. Nature of the assay: 5-hydroxytryptamine receptor 2A (HTR2A) small molecule agonists, cell-based qHTS assay (AID 1963587). Also: nearly all actives have a fitted effect of over 30% in size. In a few lines:
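CHO cells stably expressing human HTR2A, plated 18 h, loaded with calcium dye 1 h at 37 C. Agonist mode: compounds added and intracellular calcium fluorescence recorded kinetically for 2 min at 1 sec intervals.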

The target of assay [11] is Muscarinic acetylcholine receptor M1 (Homo sapiens) (UniProt P11229). Nature of the assay: Cholinergic receptor muscarinic 1 (CHRM1) small molecule antagonists, cell-based qHTS assay (AID 1963588). Also: nearly all actives have a fitted effect of over 40% in size. An outline of the steps:
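CHRM1-CHO calcium-flux assay, antagonist mode. Cells were seeded 18 h, dye-loaded 1 h at 37 C and given compound for 5 min at RT, then acetylcholine was added at 50nM. FDSS fluorescence was read 3 min; 15 concentrations, three runs.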

For assay [12] the target is unchanged. Nature of the assay: Cholinergic receptor muscarinic 1 (CHRM1) small molecule agonists, cell-based qHTS assay (AID 1963589). Also: nearly all actives have a fitted effect of over 35% in size. An outline of the steps: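 Human M1 in stable CHO line; 18 h plating, 1 h dye load 37 C; cpd added (agonist mode); Ca2+ fluorescence kinetic read, 1 s intervals; 15 conc, 3 runs.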
In assay [13] the target is Beta-2 adrenergic receptor (Homo sapiens) (UniProt P07550). Nature of the assay: Adrenergic beta2 receptor (ADRB2) small molecule antagonists, cell-based qHTS assay (AID 1963592). Also: series mostly up to about 92 µM; nearly all actives have a fitted effect of over 50% in size. An outline of the steps:
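Cells (CHO, stable ADRB2 overexpression) incubated 18-20hr at 37C; compounds added from DMSO; agonist mix (1nM isoproterenol, 100uM IBMX, 25uM Ro-20-1724) added; 0.5hr RT; d2-cAMP and anti-cAMP-cryptate added; 1hr RT; 665/615 nm read.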

Assay [14] has the same target. Nature of the assay: Adrenergic beta2 receptor (ADRB2) small molecule agonists, cell-based qHTS assay (AID 1963593).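 Also: CHO cells stably overexpressing human ADRB2.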 In a few lines:
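CHO cells stably over-expressing ADRB2 were plated overnight at 37C, then dosed with compounds plus a stimulation mix containing 100uM IBMX and 25uM Ro-20-1724 for 0.5hr at room temperature. cAMP was measured by HTRF competition, 1hr.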

The target of assay [15] is D(2) dopamine receptor (Homo sapiens) (UniProt P14416). Nature of the assay: Dopamine D2 receptor (DRD2) small molecule agonists, cell-based qHTS assay (AID 1963594). Also: nearly all actives have a fitted effect of over 35% in size. In a few lines:
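HEK293 cells stably expressing human DRD2, pre-treated with PDE inhibitor Ro20-1724 (0.1 mM final) and compound 10 min at room temperature, then stimulated with NKH477 (200nM […]) for 30 min. cAMP read by HTRF (665/620 nm).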

For assay [16] the target is unchanged. Nature of the assay: Dopamine D2 receptor (DRD2) small molecule antagonists, cell-based qHTS assay (AID 1963595; active = well fitted inhibition curve with a large enough effect in the signal ratio in the repeat runs, with a control signal flat; the % refers to the signal ratio). In a few lines:
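In this cell-based antagonist screen, compounds act for 10 min at room temperature before a 30 min challenge with 12 nM quinpirole and 200 nM NKH477. cAMP is quantified by HTRF competition in DRD2-HEK293 cells containing 0.1 mM Ro20-1724.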

The nature of assay [17]: cAMP Responsive Elements (CRE) small molecule antagonists, cell-based qHTS assay (AID 1963591; active = well fitted inhibition curve with a large enough effect in the signal ratio in the repeat runs, not every such curve was filed as active; the % refers to the signal ratio). An outline of the steps: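 Beta-lactamase reporter read by FRET substrate (LiveBLAzer B/G) after 2 h at room temperature. CRE-bla HEK293T cells had received compound plus 0.25 uM (final) NKH477 for 3 h at 37 °C.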
Assay [18] can be described thus: p53 small molecule agonists, cell-based qHTS assay with human liver microsomes (AID 1963577). In a few lines:
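Fluorescence of the beta-lactamase reporter in p53RE-bla cells, detected with LiveBLAzer substrate (2 h, room temperature, dark), served as the read-out after 16 h compound exposure at 37 C with human liver microsomes and NADPH, each 0.5 mg/mL final.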

Assay [19] is described as follows: p53 small molecule agonists, cell-based qHTS assay (AID 1963582; active = well fitted activation curve with a large enough effect in the signal ratio in the repeat runs, not every such curve was filed as active; the % refers to the signal ratio). In a few lines:
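Reporter line: p53RE-bla. Pre-incubation 5 h, 37 C, 5% CO2; compound (DMSO, pin tool) 16 h, 37 C; B/G FRET substrate 2 h RT; fluorescence intensity read.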

Assay [20] can be described thus: cAMP Responsive Elements (CRE) small molecule agonists, cell-based qHTS assay (AID 1963590). An outline of the steps:
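HEK 293T CRE-bla, 2,000 cells/well, 18 h preincubation 37 C/5% CO2; cpds (DMSO) pinned, 3 h; LiveBLAzer B/G FRET substrate, 2 h RT.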

Inconclusive results are not listed. Active and inactive are the calls of the source. Unless noted, calls follow the shape of the full dose curve.

Sequence of D(2) dopamine receptor (Homo sapiens) (P14416 whole entry, looked up): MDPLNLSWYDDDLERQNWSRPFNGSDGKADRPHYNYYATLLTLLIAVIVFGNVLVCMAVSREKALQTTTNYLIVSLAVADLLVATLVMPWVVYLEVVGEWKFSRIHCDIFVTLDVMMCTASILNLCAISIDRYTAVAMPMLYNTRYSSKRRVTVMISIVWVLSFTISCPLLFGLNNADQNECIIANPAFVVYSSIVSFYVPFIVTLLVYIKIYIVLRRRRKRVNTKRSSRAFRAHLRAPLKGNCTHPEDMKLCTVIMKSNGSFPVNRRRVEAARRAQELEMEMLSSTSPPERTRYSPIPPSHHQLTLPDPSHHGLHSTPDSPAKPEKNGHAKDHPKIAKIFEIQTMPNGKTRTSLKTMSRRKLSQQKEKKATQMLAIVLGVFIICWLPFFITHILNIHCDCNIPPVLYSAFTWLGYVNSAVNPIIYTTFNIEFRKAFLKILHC
Sequence of Muscarinic acetylcholine receptor M1 (Homo sapiens) (P11229 whole entry, looked up): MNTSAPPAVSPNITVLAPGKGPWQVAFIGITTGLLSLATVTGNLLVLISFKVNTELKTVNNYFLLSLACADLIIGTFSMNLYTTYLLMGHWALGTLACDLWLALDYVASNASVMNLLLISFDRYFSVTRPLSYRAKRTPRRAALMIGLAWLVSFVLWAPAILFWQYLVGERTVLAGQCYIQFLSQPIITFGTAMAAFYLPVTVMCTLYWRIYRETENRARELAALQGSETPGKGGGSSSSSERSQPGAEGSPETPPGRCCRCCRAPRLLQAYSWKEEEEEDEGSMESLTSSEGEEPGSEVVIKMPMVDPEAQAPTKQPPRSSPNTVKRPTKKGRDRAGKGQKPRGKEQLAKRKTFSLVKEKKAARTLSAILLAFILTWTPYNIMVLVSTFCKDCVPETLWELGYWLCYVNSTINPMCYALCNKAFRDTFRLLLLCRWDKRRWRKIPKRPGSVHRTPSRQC
Sequence of KiSS-1 receptor (Homo sapiens) (Q969F8 whole entry, looked up): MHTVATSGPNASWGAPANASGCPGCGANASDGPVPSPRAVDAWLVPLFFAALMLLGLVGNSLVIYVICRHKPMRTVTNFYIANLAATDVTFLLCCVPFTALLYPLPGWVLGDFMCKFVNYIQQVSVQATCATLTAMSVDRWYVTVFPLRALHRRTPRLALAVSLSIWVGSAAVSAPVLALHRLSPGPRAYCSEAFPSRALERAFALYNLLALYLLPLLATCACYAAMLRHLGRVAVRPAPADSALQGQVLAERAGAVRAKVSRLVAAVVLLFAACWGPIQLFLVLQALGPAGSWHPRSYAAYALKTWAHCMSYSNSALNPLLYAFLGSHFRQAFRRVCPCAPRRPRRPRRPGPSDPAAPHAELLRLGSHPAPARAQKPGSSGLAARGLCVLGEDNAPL
Sequence of Beta-2 adrenergic receptor (Homo sapiens) (P07550 whole entry, looked up): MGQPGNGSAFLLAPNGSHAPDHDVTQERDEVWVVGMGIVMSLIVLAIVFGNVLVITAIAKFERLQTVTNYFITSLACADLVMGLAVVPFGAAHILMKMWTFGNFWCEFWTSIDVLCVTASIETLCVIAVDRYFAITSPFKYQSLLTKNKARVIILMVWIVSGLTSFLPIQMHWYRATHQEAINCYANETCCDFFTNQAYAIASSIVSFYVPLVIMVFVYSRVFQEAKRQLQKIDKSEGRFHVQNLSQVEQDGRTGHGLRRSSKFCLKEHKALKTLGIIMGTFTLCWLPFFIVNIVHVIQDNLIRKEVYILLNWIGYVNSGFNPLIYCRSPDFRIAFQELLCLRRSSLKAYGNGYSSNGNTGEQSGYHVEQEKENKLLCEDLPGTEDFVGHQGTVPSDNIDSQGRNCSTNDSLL
Sequence of Gonadotropin-releasing hormone receptor (Homo sapiens) (P30968 whole entry, looked up): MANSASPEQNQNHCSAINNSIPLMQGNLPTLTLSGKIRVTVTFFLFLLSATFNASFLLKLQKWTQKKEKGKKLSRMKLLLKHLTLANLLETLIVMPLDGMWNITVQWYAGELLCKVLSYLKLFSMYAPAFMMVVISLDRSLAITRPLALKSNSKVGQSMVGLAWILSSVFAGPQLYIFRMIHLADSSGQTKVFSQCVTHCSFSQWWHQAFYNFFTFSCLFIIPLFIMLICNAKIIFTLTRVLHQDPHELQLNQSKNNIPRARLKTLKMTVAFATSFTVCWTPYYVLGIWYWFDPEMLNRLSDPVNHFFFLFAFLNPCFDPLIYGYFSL
Sequence of 5-hydroxytryptamine receptor 2A (Homo sapiens) (P28223 whole entry, looked up): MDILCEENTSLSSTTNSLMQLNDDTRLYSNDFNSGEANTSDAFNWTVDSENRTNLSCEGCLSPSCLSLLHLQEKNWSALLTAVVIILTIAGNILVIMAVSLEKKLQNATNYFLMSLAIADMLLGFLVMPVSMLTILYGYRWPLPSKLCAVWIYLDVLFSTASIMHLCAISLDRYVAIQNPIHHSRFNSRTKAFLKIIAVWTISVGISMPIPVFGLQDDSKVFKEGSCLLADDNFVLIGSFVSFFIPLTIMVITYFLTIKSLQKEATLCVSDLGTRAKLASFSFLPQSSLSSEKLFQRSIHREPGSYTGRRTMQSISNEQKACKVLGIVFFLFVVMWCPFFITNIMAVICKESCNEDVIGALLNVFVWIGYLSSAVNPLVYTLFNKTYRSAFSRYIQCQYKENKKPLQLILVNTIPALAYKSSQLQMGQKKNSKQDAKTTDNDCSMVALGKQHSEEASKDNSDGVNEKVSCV

Consider `Oc1c(Cl)c(Cl)cc(Cl)c1Cl`, for which the Potency entry in assay [1], in assay [2], in assay [3], in [4], in [5] and in assay [6] was “inactive” in each case. Also, the Potency result in assay [7], in [8], in assay [9], in assay [10], in assay [11] and in assay [12] was “inactive” each time. The Potency result in assay [13], in assay [14], in assay [15] and in [16] was “inactive” throughout.

`NS(=O)(=O)C(F)(F)C(F)(F)C(F)(F)C(F)(F)C(F)(F)C(F)(F)C(F)(F)C(F)(F)F`: in assay [1], the Potency is 68.6 µM (active). Further, the Potency entry in assay [2], in [3], in assay [4], in assay [5], in assay [6] and in assay [8] was “inactive” in each case. Besides, the Potency result in assay [9], in assay [10], in [11], in assay [17], in assay [13] and in assay [14] was “inactive” in each case. The Potency result in [16] was “inactive”.

Take `Cc1nnc2n1-c1sc(CCc3ccc(CC(C)C)cc3)cc1C(c1ccccc1Cl)=NC2C` (centres undefined): the Potency entry in [1], in assay [2], in assay [3], in assay [4], in assay [18] and in assay [5] was “inactive” each time. Also, the Potency entry in assay [6], in assay [10], in [11], in assay [12], in assay [13] and in [15] was “inactive” in each case.

For the compound `C[C@@H]1O[C@@H](O[C@@H]2C=C3CC[C@@H]4[C@H](CC[C@]5(C)[C@@H](c6ccc(=O)oc6)CC[C@]45O)[C@@]3(C)CC2)[C@H](O)[C@H](O)[C@H]1O`, in assay [1], the Potency was 0.0106 µM (active). For the same compound, the Potency entry in assay [2], in assay [3], in assay [4], in assay [18], in assay [6] and in [13] was “inactive” each time. Moreover, the Potency entry in [14], in [15] and in assay [16] was “inactive” in each case.

As to `S=C=NCc1ccccc1`, the Potency in [1] was 27.6 µM (active). Besides, the Potency entry in assay [2], in assay [3], in [4], in assay [5], in assay [7] and in assay [8] was “inactive” each time. Also, the Potency entry in assay [19], in assay [9], in assay [10], in assay [11], in assay [12] and in [20] was “inactive” in each case. In addition, the Potency result in assay [17], in assay [13], in assay [15] and in assay [16] was “inactive” in each case.

Turning to `CCCOCC(=Nc1ccc(Cl)cc1C(F)(F)F)n1ccnc1`, the Potency in assay [1] is 27.3 µM (active). In addition, the Potency entry in assay [2], in assay [3], in assay [4], in [18], in assay [5] and in assay [6] was “inactive” throughout. Moreover, in [13], the Potency result was “inactive”.

For `O=[N+]([O-])c1cc(C(F)(F)F)c(Cl)c([N+](=O)[O-])c1Cl`, the Potency was 9.69 µM (active) in assay [1], 36.3 µM (active) in [7] and 16.2 µM (active) in [8]. The Potency result in [2], in assay [3], in assay [4], in assay [18], in assay [5] and in assay [9] was “inactive” each time. Further, the Potency result in assay [10], in [11], in [12], in [13], in assay [15] and in assay [16] was “inactive” in each case.

On to `Clc1cc(Cl)c(-c2cc(Cl)c(Cl)cc2Cl)cc1Cl`, for which the Potency entry in [1], in [2], in assay [3], in assay [4], in assay [5] and in assay [6] was “inactive” throughout. For the same compound, the Potency entry in assay [7], in [8], in [19], in assay [9], in assay [10] and in assay [11] was “inactive” throughout. In addition, the Potency result in assay [12], in assay [20], in assay [17], in [13] and in assay [15] was “inactive” each time.
